Source: PubChem BioAssay (NCI)
This is part of a sample that, as a whole, favours compounds with a hit. Of some 79,000 tested, about 15% had one in any assay. Cut-off read from the data, not from the text of the source: active = growth inhibition above about 70%; inactive = the rest.

Assays:
[1] = NCI Yeast Anticancer Drug Screen. Data for the rad50 strain (AID 155);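 note: 0% = growth of vehicle-only cultures of the same strain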; conditions: S. cerevisiae rad50 strain growth inhibition; at 50.0 µM; stronger effect = higher value
Summary of the method: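 Genetically altered yeast (DNA repair pathway); compound treatment; growth inhibition vs vehicle ctrl.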

[2] = NCI Yeast Anticancer Drug Screen. Data for the mec2-1 strain (AID 157); conditions: S. cerevisiae mec2-1 strain, at 50.0 µM, stronger effect = higher value
Summary of the method: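 Using mec2-1 yeast: add compound, measure growth, express inhibition versus vehicle-treated cultures.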

[3] = NCI Yeast Anticancer Drug Screen. Data for the sgs1 mgt1 strain (AID 161);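 note: 0% = growth of cultures given vehicle only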; conditions: S. cerevisiae sgs1 mgt1 strain, at 50.0 µM, stronger effect = higher value
Summary of the method: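 This yeast growth screen uses a strain with defined DNA-repair lesions; compound-treated growth is compared with vehicle-treated growth.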

[4] = NCI Yeast Anticancer Drug Screen. Data for the cln2 rad14 strain (AID 165);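 note: 0% = growth equal to vehicle treated cultures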; conditions: S. cerevisiae cln2 rad14 strain, at 50.0 µM, stronger effect = higher value
Summary of the method: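 Yeast strain cln2 rad14, bearing defects in cell cycle control and DNA repair, serves as the test system; values reflect growth inhibition compared with vehicle.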

[5] = NCI Yeast Anticancer Drug Screen. Data for the bub3 strain (AID 167); conditions: S. cerevisiae bub3 mutant strain, at 50.0 µM, stronger effect = higher value
Summary of the method: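 Yeast carrying a defined mutation is treated with each compound, and growth is compared with that of vehicle-exposed cells to give inhibition.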

[6] = NCI Yeast Anticancer Drug Screen. Data for the mlh1 rad18 strain (AID 175); conditions: S. cerevisiae mlh1 rad18 strain growth inhibition; at 50.0 µM; stronger effect = higher value
Summary of the method: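 Steps: expose repair-defective yeast to compound; measure growth; express inhibition against vehicle-treated controls.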

Measured: growth inhibition

NC(=O)c1ccccc1NC(=O)C(=O)Cc1nc2ccccc2[nH]c1=O
inactive: [1] -2.55% | [2] -1.55% | [3] 11.7% | [4] 12.7% | [5] 1.25% | [6] 6.15%

COc1ccc(CCN=Cc2ccc(Cl)cc2)cc1OC
inactive: [1] -3.55% | [2] -28.4% | [3] 15.4% | [4] -1.2% | [5] -17.1% | [6] -10.6%

COc1cc(C2OCCO2)ccc1O
inactive: [1] 12.8% | [2] 7.05% | [3] -0.35% | [4] 39% | [5] 5.05% | [6] -11%

COc1ccc(COC=O)cc1
inactive: [1] 21.8% | [2] -5.1% | [3] -0.8% | [4] 1.55% | [5] 11.3% | [6] 24.4%

Fc1ccc2nncc(/C=C/c3ccccc3F)c2c1
inactive: [1] 11.3% | [2] 7.6% | [3] 8.4% | [4] -4.85% | [5] 11% | [6] -3.5%

CC1c2c(cc(=O)n(Cc3ccccc3)c2O)C(=O)N1Cc1ccccc1 (stereo unspecified)
inactive: [1] -12.6% | [2] 16.9% | [3] 3.85% | [4] 4.75% | [5] -23.6% | [6] 8.85%

CNC(=O)OCc1c(COC(=O)NC)c(-c2ccc(SC)cc2)n(C)c1C
inactive: [1] 24.9% | [2] 8.4% | [3] 47.4% | [4] 0.1% | [5] 2.6% | [6] 49.7%

Cc1ccc(SCCN)cc1
inactive: [1] 11.8% | [2] 11.9% | [3] -6.3% | [4] 2.35% | [5] -0.35% | [6] -10.2%

CCC#CCN(CCC)CCC
inactive: [1] -8.55% | [2] 7.1% | [3] -10.7% | [4] -41.1% | [5] -17.9% | [6] -18.9%

CN1C(=O)CNS1(=O)=O
inactive: [1] -1.45% | [2] 9.6% | [3] -4.35% | [4] -11.1% | [5] 4.6% | [6] 7.3%

Nc1ncnc2c1nnn2CC(O)CO (stereo unspecified)
inactive: [1] -36% | [2] -19.2% | [3] -17.4% | [4] -25.5% | [5] -2.9% | [6] 5.2%

COC(=O)C(N)Cc1ccc(OCc2ccccc2)cc1 (stereo unspecified)
inactive: [1] -0.8% | [2] 5.2% | [3] -2.25% | [4] -4.25% | [5] 24.4% | [6] -5.35%

CCC(CC)COC(=O)CC(CC(=O)OCC(CC)CC)C(=O)OCC(CC)CC
inactive: [1] -12.3% | [2] -4.85% | [3] 9.35% | [4] -20.1% | [5] 1.1% | [6] 24.6%

O=c1ccn2c(n1)OC1CC2OC1COC(c1ccccc1)(c1ccccc1)c1ccccc1 (stereo unspecified)
inactive: [1] -8.8% | [2] 4.15% | [3] 12.2% | [4] -17.4% | [5] 3.6% | [6] 10.3%

CN1C(=O)c2ccccc2NC(=O)C12O[C@@H]2c1cccc(O)c1 (stereo partly specified)
inactive: [1] 9% | [2] -0.55% | [3] 11.2% | [4] 8.9% | [5] 6.9% | [6] 8.05%

Cc1ccc([N+](=O)[O-])cc1NC(=O)Oc1cc(=O)oc2ccccc12
inactive: [1] 3.2% | [2] 6.8% | [3] -6.9% | [4] -18.1% | [5] 1.7% | [6] -0.75%

CCOC(=O)Cn1c(=O)c2nc(SC)sc2n(CC)c1=S
inactive: [1] -21.8% | [2] 21.1% | [3] -1.15% | [4] -6.55% | [5] 9.45% | [6] 4%

CS(=O)(=O)OCCN1C(=O)CNC1=O
inactive: [1] 4.6% | [2] 8.35% | [3] -9.45% | [4] -27.8% | [5] 9.55% | [6] -2.7%

Cc1cccc(Cl)c1N
inactive: [1] -5.55% | [2] -7.95% | [3] 6.9% | [4] 3.15% | [5] -2.4% | [6] -3.15%

O=C1c2cc3c(cc2CC1Cc1ccc2c(c1)CCC2)CCC3 (stereo unspecified)
inactive: [1] -28.8% | [2] -23.8% | [3] -33.2% | [4] -34% | [5] -20.5% | [6] -33.1%

CCN(CC)CCC(O)(Cc1ccccc1)c1cccc(Cl)c1 (stereo unspecified)
inactive: [1] 21.6% | [2] 7.95% | [3] 5.75% | [4] -67.5% | [5] 16.6% | [6] 21.4%
